This is a sample that favours compounds with a hit; in the whole collection about 7.3% have one here.
HCMV inh – qHTS Assay for inhibitors of the human cytomegalovirus (HCMV) | HFF cells, HCMV-luciferase reporter, 72 h; stronger effect = lower value | activity change, negative = inhibition, % at 57.5 µM | 410,000 tested, 4.5% active; in the data active = activity change below about -60%; inconclusive = no clear call, values can overlap the other calls; inactive = above about -39%
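After 16 h attachment at 37C, HFF cells received test compound and HCMV-luciferase (1 PFU/cell); reporter luminescence read 72 h later, data normalized against buffer-only and known inhibitor Salinomycin.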
FMDV antiviral – High Throughput Screening for Foot and Mouth Disease Virus Antivirals; FMDV antiviral cell-based qHTS; Potency, µM (highest dose often 57.9 µM), for inactives: at the top dose activity change, negative = inhibition, actives largely listed as inhibitors; 410,000 tested, 1.2% active; AID 1159524, 2015; calls by dose curve; tested in HEK293T cells; note: read-out not given here; potency is the fitted concentration of half-maximal effect; nearly all actives have a fitted effect of over 45% in size
HCV inhibitor – qHTS Assay for Inhibitors of Hepatitis C Virus (HCV); Huh7.5.1 HCVcc-Cre infection, luciferase reporter, 44 h; Potency, µM (doses to about 41.8 µM), for inactives: at the top dose activity change, negative = inhibition, most hits filed as inhibitors; 340,000 tested, 3.4% active; AID 651820, 2012; note: potency is the fitted concentration of half-maximal effect
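Infectious HCVcc-Cre (~0.5 moi) was added to cells just after compound, with cells seeded 4 h earlier at 1,000 per well. Luciferase activity after 44 h culture reported infection; substrate was incubated 15 min at room temperature before reading.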
AmpC no deterg – qHTS Inhibitors of AmpC Beta-Lactamase (assay without detergent); P00811; AmpC nitrocefin hydrolysis, absorbance 480 nm, 0.0001% Triton; Potency, µM (series often up to 57.1 µM), for inactives: at the highest dose activity change, negative = inhibition, usual class: inhibitors; 330,000 tested, 0.52% active;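 note: potency is the fitted concentration of half-maximal effect; plate controls were no compound for no effect and no enzyme for full effect; nearly all actives have a fitted effect of over 20% in size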
Target sequence (P00811 whole entry, looked up): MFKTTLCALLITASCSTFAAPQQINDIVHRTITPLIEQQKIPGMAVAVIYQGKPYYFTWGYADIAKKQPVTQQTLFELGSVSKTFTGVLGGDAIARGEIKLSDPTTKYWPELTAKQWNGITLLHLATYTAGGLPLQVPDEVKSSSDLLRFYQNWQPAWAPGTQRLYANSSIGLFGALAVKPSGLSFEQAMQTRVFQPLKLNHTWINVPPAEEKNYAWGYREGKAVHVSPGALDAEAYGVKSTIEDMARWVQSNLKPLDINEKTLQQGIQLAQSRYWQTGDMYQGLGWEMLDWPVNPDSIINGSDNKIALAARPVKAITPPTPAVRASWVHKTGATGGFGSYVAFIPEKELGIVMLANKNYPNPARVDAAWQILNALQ
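AmpC (5.3 nM in the dispensed reagent) in 20 mM phosphate pH 7.0 with 0.01% (detergent screen) or 0.0001% Triton X-100 was preincubated with compounds for 15 min at room temperature. Nitrocefin was then added from an 800 uM solution, and hydrolysis was followed at 480 nm.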
AmpC detergent – qHTS Inhibitors of AmpC Beta-Lactamase (assay with detergent). AmpC hydrolysis of nitrocefin, absorbance 480 nm, 0.01% Triton. Potency, µM (titrated, usually from 114 µM), inactives show at the highest dose activity change, negative = inhibition, actives largely listed as inhibitors. 370,000 tested, 0.041% active. AID 485294, 2010;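 note: potency is the fitted concentration of half-maximal effect; 0% = no-compound wells and -100% = no-enzyme wells; nearly all actives have a fitted effect of over 25% in size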
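20 mM phosphate pH 7.0 + 0.01% (detergent screen) or 0.0001% Triton X-100; 5.3 nM AmpC reagent; cpd preinc 15 min RT; nitrocefin (800 uM stock) to start; A480 q20 s × 4 min; Activity was normalised to no-enzyme and no-compound control wells.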
Starred values were filed as active, the others as inactive; ? = inconclusive; . = no result given; + = active, no number; [ ] = remark or other dose. Unless noted, calls come from the whole dose curve; as a rule, active = well fitted curve in the direction sought with a large enough effect; inconclusive = small, poorly fitted or top-dose-only effect, or another doubt; inactive = no such curve, though single readings can be large; an effect the other way counts as inactive or inconclusive. Unless noted, % is set by controls: 0 for no effect and ±100 for the full control effect.

SMILES	HCMV inh	FMDV antiviral	HCV inhibitor	AmpC no deterg	AmpC detergent
CC1CCN(c2ccc3c(c2)S(=O)(=O)c2cccc(C(=O)NC4CC4)c2C3=O)CC1	-62*	21%	-8%	3%	.
O=C1CSC(c2cccs2)N1c1nncs1 (stereo not drawn)	10	.	.	.	.
Cc1cccc(N(C(=O)Cn2nnc3ccccc32)C(C(=O)NC(C)(C)C)c2ccsc2)c1C (stereo not drawn)	?	.	-3%	0.22µM*	0%
CCc1ccc(NC(=O)C2=C(C)C(=O)OC23CCCCC3)cc1	-37	-4%	.	.	16%
CCN(CC)c1cccc(OCC(=O)N2c3ccccc3CC2C)c1 (stereo not drawn)	-77*	-5%	?	-14%	-11%
CC(C)(C)n1cnc2cc(NCc3ccc(Br)cc3)ccc21	130	11%	-8%	46%	-1%
COc1ccc(CNC(=O)C(C)N2Cc3ccccc3C2=O)cc1 (stereo not drawn)	-6	-17%	.	.	5%
O=C(Cc1ccccc1)Nc1ccccc1C(=O)N1CCCCC1	-34	11%	-11%	-7%	-3%
CCn1c2c(c(=O)n3ncc(C(=O)N4CCN(c5ccc(C(C)=O)cc5)CC4)c13)CN(Cc1ccc(OC)cc1)CC2	-36	20µM*	.	.	19%
COc1ccc(/C=C/C(=O)c2cc(Cl)cc(Cl)c2O)c(OC)c1	?	2%	?	-35%	5%
Cc1ccc2nc3n(c(=O)c2c1)-c1cc2ccccc2cc1C(=O)NC3Cc1ccc(O)cc1 (stereo not drawn)	-92*	?	.	.	.
C=CCC1(CC=C)CCCN1C(=O)c1cc(COc2ccc(C)nc2)on1	-76*	?	0.79µM*	62%	-9%
N#CCC(=O)Nc1ccc(C(=O)OCC(=O)Nc2cccc3ccccc23)cc1	-23	-22%	.	.	.
O=S(=O)(c1ccccc1)N1CCC(O)(CSc2ccccc2)CC1	-33	?	?	-17%	-2%
Cc1cc(C(=O)NCC(=O)Nc2ccc(F)c(F)c2)c(C)o1	30	13%	-9%	-16%	.
O=[N+]([O-])c1cccnc1N1CCC(c2cc(-c3ccc(Cl)cc3Cl)n[nH]2)CC1	-17	0%	22µM*	-1%	-11%
Cc1cccn2c(=O)cc(COc3cccc(NC(=O)COc4ccc(F)cc4)c3)nc12	-90*	?	.	.	-7%
CC(=O)Nc1ccc(NC(=O)c2cccc(S(=O)(=O)N(C)C3CCCCC3)c2)cc1	0	-25%	?	14%	7%
CCN1CCN(c2ccc(NC(=O)c3ccc4c(c3)[nH]c(=O)n4Cc3ccc(F)cc3)cc2)CC1	?	-22%	7.1µM*	67%	1%
O=c1c2ccccc2nc(/C=C/c2cccc3ccccc23)n1-c1ccccc1Cl	?	22µM*	.	.	7%
CCOC(=O)c1c(C=O)c(C)n(Cc2ccccc2Cl)c1C	-8	?	?	5%	0%
COc1cc(=O)n2c(c1C(=O)NCc1ccco1)CCN(C(=O)c1cccnc1SC)CC2	.	17%	.	.	.
COc1cccc(CC(=O)Nc2ccc3nc(Nc4cccc(C(F)(F)F)c4)cc(C)c3c2)c1	-72*	?	.	.	0%
CCCCCNC(=O)C1(C)CCc2nc3cc(C)c(C)cc3n21 (stereo not drawn)	-11	.	.	.	.
Cc1ccc(Nc2c(-c3ccc(C)o3)nc3cccc(C)n23)cc1	-16	-4%	.	.	21%
SMILES	HCMV inh	FMDV antiviral	HCV inhibitor	AmpC no deterg	AmpC detergent
COc1ccc(-c2nc(NC(=O)CCNC(=O)c3ccco3)sc2C)cc1	-21	?	?	23%	-9%
CCCOc1ccc(C(F)(F)F)cc1NC(=O)CCc1c(C)noc1C	0	-21%	7.1µM*	47%	?
O=C(Nc1ccccc1C(=O)N1CCCCC1)c1nsc2ccccc12	0	20%	.	.	6%
Cc1[nH]c2ccc(C(=O)NCCCN(C)C3CCCCC3)cc2c1C	-62*	-6%	-13%	-3%	-19%
COCCNC(=O)Cn1ncc2c(C)n(Cc3ccc(C)cc3)c(C)c2c1=O	-8	-11%	.	.	-1%
CN(C)c1cccc(NC2=CC(=[N+]3CCOCC3)CC(C)(C)C2)c1	47	4%	8%	0%	2%
C[C@H](CO)N1C[C@H](C)[C@H](CN(C)C(=O)Nc2ccc(-c3cccs3)cc2)OCc2cnnn2CCCC1=O	-61*	-15%	.	.	.
COc1cccc(CNC(=O)c2c(OC)cc(=O)n3c2CCN(C(=O)c2cc(F)cc(F)c2)CC3)c1	.	6%	.	.	.
CCOc1ccccc1C(=O)OCC(=O)Nc1cccc(S(=O)(=O)N2CCCC2)c1	0	?	5%	-30%	.
CN(C)c1ccc(N=Nc2ccccc2C(=O)OCC(=O)N2CCCC2)cc1	-12	13%	?	125%	-1%
Cc1cc(C)nc(Sc2ncnc(N)c2[N+](=O)[O-])n1	?	13µM*	22µM*	2%	-3%
COc1ccc(-c2c(C(=O)c3ccccc3)[nH]c(N)c2C(=O)c2ccccc2)cc1OC	-70*	-22%	.	.	.
CCCCCC(=O)N1CCN(S(=O)(=O)c2ccc3c(c2)OCCO3)CC1	6	-10%	22%	18%	-15%
CCN(CC(=O)Nc1ccc(OC)cc1)C(=O)c1cccc(S(=O)(=O)N2CCN(c3ccccc3)CC2)c1	-21	0%	.	.	.
COc1ccc(C2C=C(c3ccc(C)cc3)Nc3c(C(=O)Nc4ccccc4)cnn32)cc1 (stereo not drawn)	-24	-3%	.	.	-3%
C=CCc1ccc(OCCCCNC(C)CC)c(OC)c1 (stereo not drawn)	-21	-8%	8.9µM*	-3%	0%
CC(=O)O[C@H]1C[C@@]2(O)[C@@H](OC(=O)c3ccccc3)C3[C@@](C)([C@@H](O)C[C@H]4OC[C@@]34OC(C)=O)[C@@H](O)[C@H](OC(C)=O)C(=C1C)C2(C)C (stereo partly drawn)	-8	6%	-7%	-3%	-7%
CCOc1ccc(NC(=O)C2CCCN(c3nn4cc(-c5ccc(OC)cc5)nc4s3)C2)cc1 (stereo not drawn)	+	0%	.	.	22%
C[C@@H]1CN([C@@H](C)CO)C(=O)CCCn2cc(nn2)CO[C@H]1CN(C)C(=O)CCC(F)(F)F	5	.	.	.	.
Cc1cc(NC(=O)c2cc(-c3ccc(Cl)cc3)on2)nn1Cc1ccc(Cl)cc1	-37	?	.	.	0%
O=C(NNC(=O)c1ccc2[nH]c(=O)c(=O)[nH]c2c1)c1cccc(Br)c1	?	0%	7%	-33%	-3%
CCOc1cccc(/C=N/NC(=S)Nc2cc(S(=O)(=O)N3CCOCC3)ccc2N2CCOCC2)c1O	-79*	?	?	9%	-7%
CCOC(=O)N1CCC(Nc2ccc3nnc(-c4ccccc4)n3n2)CC1	135	?	14µM*	31%	-14%
O=C(CN1C(=O)C2CCCCN2c2ccc(C(=O)N3CCCC3)cc21)NCc1ccccc1 (stereo not drawn)	-10	19%	.	.	-3%
CC(C)(C)NS(=O)(=O)c1ccc(CCC(=O)Nc2cc(Cl)ccc2Oc2ccccc2)cc1	17	?	8.9µM*	-20%	-11%

Compound activity from PubChem.
